MCF10A rerep = A quantitative high throughput screen for small molecules that induce DNA re-replication in MCF 10a normal breast cells. hit rate 2.9% among 350,000. Potency, µM (top dose mostly 46.1 µM), without a hit: at the highest dose activity, positive = re-replication, most hits filed as activators. AID 624296, 2012. MCF 10A DNA re-replication, Hoechst nuclear intensity, 48 h; also: % of control where 0% means no effect; nearly all actives have a fitted effect of over 50% in size
KB-V1 cytotox = qHTS assay for MDR1-selective chemotherapeutics: Primary screen using the drug-selected MDR subline cells KB-V1 | KB-V1 MDR cells viability, CellTiter-Glo, 72 h | Potency, µM (doses to about 46.1 µM), actives largely listed as cytotoxic | hit rate 3.4% among 400,000 | AID 1347076, 2019; also: % is scaled to controls: 0 for no effect and ±100 for the full control effect; nearly all actives have a fitted effect of over 60% in size
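KB-V1 MDR subline cells in DMEM (phenol-red free, 10% FBS) exposed to compounds in qHTS concentration series for 72 h at 37 degrees C. Viability read by CellTiter-Glo luminescence; concentration-effect curves fitted after normalization and correction.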
HT1080NT lethal = qHTS for induction of synthetic lethality in tumor cells producing 2HG: qHTS for the HT-1080-NT fibrosarcoma cell line | HT-1080-NT fibrosarcoma viability, CellTiter-Glo ATP luminescence, 48 h | Potency, µM (top dose mostly 46.1 µM), without a hit: at the highest dose activity, negative = less viability, hits mostly cytotoxic | hit rate 1.6% among 360,000;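 also: NT is the 2HG producing partner of a matched IDH1 knockdown line; 0% = DMSO-treated cells and -100% = media-only wells without cells; nearly all actives have a fitted effect of over 55% in size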
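750 cells/well, RPMI + 5% FBS; 2 h settle, compound pin-transfer, 48 h at 37 degrees C. CellTiter-Glo 10 min RT, luminescence. Normalized to DMSO and media-only wells.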
SW480 rerep = A quantitative high throughput screen for small molecules that induce DNA re-replication in SW480 colon adenocarcinoma cells. hit rate 1.8% among 340,000. Potency, µM (titrated, usually from 46.1 µM), for inactives: at the highest dose re-replication activation, hits mostly activators. SW480 DNA re-replication, Hoechst DNA content imaging, 48 h; also: % of control where 0% means no effect; nearly all actives have a fitted effect of over 55% in size
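Cells (250 per well) received 23 nL compound or DMSO by pin tool and were kept 48 hr at 37 C, 5% CO2. Nuclei were then stained with Hoechst for 40 min and scanned for DNA content.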
KB-3-1 cytotox = qHTS assay for MDR1-selective chemotherapeutics: Primary screen using the parental adenocarcinoma cell KB-3-1; KB-3-1 viability, CellTiter-Glo ATP luminescence, 72 h; Potency, µM (highest dose often 46.1 µM), hits mostly cytotoxic; hit rate 1.4% among 400,000; also: % is scaled to controls: 0 for no effect and ±100 for the full control effect; nearly all actives have a fitted effect of over 60% in size
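Parental KB-3-1 adenocarcinoma cells in phenol-red-free DMEM with 10% FBS were pin-treated with compounds at several concentrations, incubated 72 h at 37 °C, and viability read by CellTiter-Glo luminescence; concentration-effect curves were fitted after normalization.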
HT1080 IDH1KD tx = qHTS for induction of synthetic lethality in tumor cells producing 2HG: qHTS for the HT-1080-IDH1KD cell line; Potency, µM (doses to about 46.1 µM), without a hit: at the highest dose activity, negative = toxicity, hits mostly cytotoxic; hit rate 2% among 360,000; HT-1080 IDH1 knockdown viability, ATP luminescence, 48 h; AID 686971, 2013;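 also: 0% = DMSO wells and -100% = cell-free medium wells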
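IDH1KD HT-1080 cells, 750/well, RPMI + 5% FBS; compound pinned after 2 h settling; 48 h, 37 °C; CellTiter-Glo luminescence; % activity normalised to DMSO and no-cell wells; curves fitted, classed by r2 and efficacy.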
The depositor's hits bear a star; [ ] = dose if it differs, or a comment. An excerpt weighted towards active compounds, which were near 8% of everything screened. Calls follow the shape of the dose curve; as a rule, active = well fitted curve in the direction sought with a large enough effect; inconclusive = small, poorly fitted or top-dose-only effect, or another doubt; inactive = no such curve, though single readings can be large; an effect the other way counts as inactive or inconclusive. Potency is read from the fitted curve at half-maximal effect.

CCC(C)NS(=O)(=O)c1ccc(N2CCCCS2(=O)=O)cc1 (centres undefined) was read as KB-V1 cytotox inactive and KB-3-1 cytotox inactive.
For O=C(Nc1ccncc1)C1CCN(S(=O)(=O)c2ccc(Cl)c(C(F)(F)F)c2)CC1 the results were MCF10A rerep inconclusive, KB-V1 cytotox inconclusive, HT1080NT lethal 2%[9.24 µM], SW480 rerep 0%, KB-3-1 cytotox 5.8µM* and HT1080 IDH1KD tx -18%.
`COc1ccc(S(=O)(=O)N(C)C)cc1NCC(=O)Nc1cccc2ccccc12` gave MCF10A rerep 9%, KB-V1 cytotox inactive, HT1080NT lethal -8%, SW480 rerep 19%, KB-3-1 cytotox inactive and HT1080 IDH1KD tx -15%.
Screening CCOC(=O)c1ccccc1NC(=O)N1CCN(Cc2cc(=O)n3nc(-c4ccccc4)sc3n2)CC1 returned KB-V1 cytotox inconclusive and KB-3-1 cytotox inactive.
`O=C(c1c(F)cccc1F)N(Cc1cccs1)C1CCCC1` gave MCF10A rerep 20%, KB-V1 cytotox inactive, HT1080NT lethal 4%, SW480 rerep 1%, KB-3-1 cytotox inactive and HT1080 IDH1KD tx -14%.
For CC(C)(C)N(Cc1ccccc1)C(=O)COC(=O)c1ccc(S(=O)(=O)N2CCOCC2)cc1 the results were MCF10A rerep -2%, HT1080NT lethal 4%, SW480 rerep -5% and HT1080 IDH1KD tx 0%.
COCCCn1c(=N)c(C(=O)NC2CCCCC2)cc2c(=O)n3ccccc3nc21 was read as MCF10A rerep 3.3µM*, KB-V1 cytotox inactive, HT1080NT lethal 11%, SW480 rerep 5.2µM*, KB-3-1 cytotox inactive and HT1080 IDH1KD tx 11%.
For O=C(/C=C/c1ccc(Cl)cc1)Nc1ccc(CN2CCOCC2)cc1 the results were MCF10A rerep 16%, KB-V1 cytotox inactive, HT1080NT lethal inconclusive, SW480 rerep inconclusive, KB-3-1 cytotox inconclusive and HT1080 IDH1KD tx 2%.
CCCCOc1ccc(C(=O)NCC(=O)OC2CCOC2=O)cc1 (centres undefined) was read as MCF10A rerep 3.3µM*, KB-V1 cytotox inactive, HT1080NT lethal -6%, SW480 rerep inconclusive, KB-3-1 cytotox inconclusive and HT1080 IDH1KD tx -2%.
Screening O=c1ccc(S(=O)(=O)N2CCCC2)cn1Cc1nc(-c2ccc(F)cc2)no1 returned MCF10A rerep inconclusive, KB-V1 cytotox inconclusive, HT1080NT lethal 0%, SW480 rerep 4%, KB-3-1 cytotox inactive and HT1080 IDH1KD tx 0%.
For CN=C1C=CC(=C(c2ccc(N(C)C)cc2)c2ccc(N(C)C)cc2)C=C1 the results were MCF10A rerep 18% and SW480 rerep inconclusive.
CCCCN(C(=O)CCC(=O)O)C1CC(=O)N(c2ccc(OCCC)cc2)C1=O (centres undefined) was read as MCF10A rerep -5%, KB-V1 cytotox inactive, HT1080NT lethal 23%, SW480 rerep -3%, KB-3-1 cytotox inactive and HT1080 IDH1KD tx 16%.
For Cc1ccc(OC(=O)CSc2nnc(CNC(=O)c3ccccc3)o2)cc1 the results were KB-V1 cytotox inconclusive and KB-3-1 cytotox inactive.
For CCNc1ccc(Br)cc(C(=O)/C=C/c2c(Cl)cccc2Cl)c1=O the results were MCF10A rerep 23µM*, KB-V1 cytotox inactive, HT1080NT lethal inconclusive, SW480 rerep inconclusive, KB-3-1 cytotox inconclusive and HT1080 IDH1KD tx inconclusive.
Cc1ccc(C(=O)c2cc([N+](=O)[O-])ccc2N2CCN(C)CC2)cc1 was read as MCF10A rerep 16µM*, KB-V1 cytotox 3.7µM*, HT1080NT lethal 10µM*, SW480 rerep 10µM*, KB-3-1 cytotox 5.2µM* and HT1080 IDH1KD tx 7.3µM*.
Screening O=C(/C=C/c1ccc(N2CCCCC2)c([N+](=O)[O-])c1)c1ccc(O)cc1 returned MCF10A rerep 21%, KB-V1 cytotox inconclusive, HT1080NT lethal 18µM*, SW480 rerep inconclusive, KB-3-1 cytotox inconclusive and HT1080 IDH1KD tx 18µM*.
For COc1ccc(/C=N/NS(=O)(=O)c2ccccc2)cc1OS(=O)(=O)c1ccc(C)cc1 the results were MCF10A rerep inconclusive, KB-V1 cytotox 18µM*, HT1080NT lethal -5%, SW480 rerep inconclusive, KB-3-1 cytotox inactive and HT1080 IDH1KD tx -4%.
Screening COc1cc(C(=O)Nc2ccc3c(c2)CCN3C(C)=O)cc(OC)c1OC returned MCF10A rerep -7%, KB-V1 cytotox inconclusive, HT1080NT lethal inconclusive, SW480 rerep inconclusive, KB-3-1 cytotox 3.3µM* and HT1080 IDH1KD tx 2.6µM*.
Screening CCCCN(CC)C(=O)CCNS(=O)(=O)c1ccc2c(c1)c(=O)n(C)c(=O)n2C returned KB-V1 cytotox inactive and KB-3-1 cytotox inactive.
Cn1nnnc1SCCNCc1ccc(OCc2ccccc2Cl)cc1 was read as KB-V1 cytotox inconclusive and KB-3-1 cytotox 23µM*.
Screening CCN(CC)CCNC(=O)c1c(C)n(-c2ccccc2)c2cc(Br)c(OC)cc12 returned MCF10A rerep inconclusive, KB-V1 cytotox inactive, HT1080NT lethal inconclusive, SW480 rerep 24%, KB-3-1 cytotox inconclusive and HT1080 IDH1KD tx 16µM*.
For CC(=O)c1ccc(NC(=O)COC(=O)c2c3c(nc4ccccc24)/C(=C\c2cccs2)CCC3)cc1 the results were MCF10A rerep 5.8µM*, KB-V1 cytotox 16µM*, HT1080NT lethal -21%, SW480 rerep 21µM*, KB-3-1 cytotox inactive and HT1080 IDH1KD tx inconclusive.
`COC1=Nc2ccccc2N2CCN=C12` gave KB-V1 cytotox inactive, HT1080NT lethal -1%, KB-3-1 cytotox inactive and HT1080 IDH1KD tx inconclusive.

Screens (PubChem BioAssay)
